According to article PMC7862700, “An all-to-all approach to the identification of sequence-specific readers for epigenetic DNA modifications on cytosine”:

How the values were obtained:
Assay in all cases: DAPPL (digital affinity profiling via proximity ligation, sequencing); 10 mM Tris-HCl pH 7.5, 50 mM NaCl, 1 mM DTT, 4% glycerol, room temperature, 30 min; GST-TFs on glutathione beads, 16-mer random dsDNA library, 0.1% formaldehyde crosslink after washing; high values mean tight binding
[1] = target: T1, FEV (Homo sapiens, UniProt Q99581 1-238); conditions: protein: recombinant; tags: N-terminal GST; dsDNA, one strand shown
T1 sequence: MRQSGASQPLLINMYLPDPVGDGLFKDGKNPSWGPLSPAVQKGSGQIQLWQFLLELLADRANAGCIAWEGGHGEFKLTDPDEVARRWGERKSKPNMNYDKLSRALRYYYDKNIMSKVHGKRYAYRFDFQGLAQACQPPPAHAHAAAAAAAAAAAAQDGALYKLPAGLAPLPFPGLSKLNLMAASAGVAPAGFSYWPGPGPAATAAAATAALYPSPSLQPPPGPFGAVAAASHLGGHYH
Summary of the method: (§1)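 Beads coated with glutathione captured GST-fused human transcription factors that had been expressed in yeast, and the factors were then given DNA barcodes and pooled with a tag-only sample. The pools were incubated with 200 nmole of a random double-stranded 16-mer DNA library in Tris/NaCl/DTT/glycerol buffer for 30 min at room temperature, washed, crosslinked with 0.1% formaldehyde and proximity-ligated with BsaI/T4 ligase at 37 °C for 1 h. PCR amplification and Illumina NextSeq500 sequencing came last. Binding signal is each hexamer's read frequency for a factor divided by its frequency for the tag-only sample.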

[2] = target: ETV5 (Homo sapiens, UniProt P41161 1-510); conditions: protein: recombinant; tags: N-terminal GST; dsDNA, one strand shown
Sequence of ETV5 (P41161 whole entry): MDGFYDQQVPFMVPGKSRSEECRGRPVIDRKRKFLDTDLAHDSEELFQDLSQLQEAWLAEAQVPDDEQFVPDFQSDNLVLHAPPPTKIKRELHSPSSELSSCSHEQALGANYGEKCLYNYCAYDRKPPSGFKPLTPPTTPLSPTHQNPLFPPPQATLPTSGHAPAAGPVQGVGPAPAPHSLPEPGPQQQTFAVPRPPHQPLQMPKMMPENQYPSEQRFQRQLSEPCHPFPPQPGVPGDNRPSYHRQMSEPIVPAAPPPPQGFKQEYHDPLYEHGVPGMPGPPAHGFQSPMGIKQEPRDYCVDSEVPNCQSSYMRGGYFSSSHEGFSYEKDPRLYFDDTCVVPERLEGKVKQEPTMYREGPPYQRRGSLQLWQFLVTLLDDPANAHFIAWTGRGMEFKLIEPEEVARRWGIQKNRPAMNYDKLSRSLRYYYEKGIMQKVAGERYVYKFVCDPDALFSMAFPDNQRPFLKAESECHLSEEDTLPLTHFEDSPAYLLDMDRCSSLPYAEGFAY
Summary of the method: as §1

[3] = target: HSF1 (Homo sapiens, UniProt Q00613 1-529); conditions: protein: recombinant; tags: N-terminal GST; chain copies: 3; dsDNA, one strand shown
Sequence of HSF1 (Q00613 whole entry): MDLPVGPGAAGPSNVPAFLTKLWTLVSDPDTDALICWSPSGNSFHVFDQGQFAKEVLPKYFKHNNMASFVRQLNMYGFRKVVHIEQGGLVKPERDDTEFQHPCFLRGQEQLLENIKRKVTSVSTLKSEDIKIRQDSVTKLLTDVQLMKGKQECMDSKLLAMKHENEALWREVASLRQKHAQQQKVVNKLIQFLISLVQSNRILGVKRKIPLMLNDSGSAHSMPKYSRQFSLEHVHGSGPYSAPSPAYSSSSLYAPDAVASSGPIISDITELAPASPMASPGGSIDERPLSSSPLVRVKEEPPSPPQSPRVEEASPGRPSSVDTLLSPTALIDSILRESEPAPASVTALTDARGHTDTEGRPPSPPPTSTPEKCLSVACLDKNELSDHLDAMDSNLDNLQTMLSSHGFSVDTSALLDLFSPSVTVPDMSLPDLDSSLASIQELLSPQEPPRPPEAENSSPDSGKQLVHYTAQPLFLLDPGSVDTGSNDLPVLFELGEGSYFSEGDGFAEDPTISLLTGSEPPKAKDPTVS
Summary of the method: as §1

[4] = target: T2, SPIC (Homo sapiens, UniProt Q8N5J4 1-248); conditions: protein: recombinant; tags: N-terminal GST; dsDNA, one strand shown
T2 sequence: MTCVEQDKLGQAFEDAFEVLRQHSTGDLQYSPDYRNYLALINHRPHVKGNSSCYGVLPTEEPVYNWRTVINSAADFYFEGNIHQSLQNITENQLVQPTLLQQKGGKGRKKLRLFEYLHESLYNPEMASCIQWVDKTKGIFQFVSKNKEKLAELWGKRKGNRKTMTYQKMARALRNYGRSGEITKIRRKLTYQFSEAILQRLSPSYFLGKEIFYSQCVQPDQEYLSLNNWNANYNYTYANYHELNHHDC
Summary of the method: as §1

[5] = target: ELF4 (Homo sapiens, UniProt Q99607 1-663); conditions: protein: recombinant; tags: N-terminal GST; dsDNA, one strand shown
Sequence of ELF4 (Q99607 whole entry): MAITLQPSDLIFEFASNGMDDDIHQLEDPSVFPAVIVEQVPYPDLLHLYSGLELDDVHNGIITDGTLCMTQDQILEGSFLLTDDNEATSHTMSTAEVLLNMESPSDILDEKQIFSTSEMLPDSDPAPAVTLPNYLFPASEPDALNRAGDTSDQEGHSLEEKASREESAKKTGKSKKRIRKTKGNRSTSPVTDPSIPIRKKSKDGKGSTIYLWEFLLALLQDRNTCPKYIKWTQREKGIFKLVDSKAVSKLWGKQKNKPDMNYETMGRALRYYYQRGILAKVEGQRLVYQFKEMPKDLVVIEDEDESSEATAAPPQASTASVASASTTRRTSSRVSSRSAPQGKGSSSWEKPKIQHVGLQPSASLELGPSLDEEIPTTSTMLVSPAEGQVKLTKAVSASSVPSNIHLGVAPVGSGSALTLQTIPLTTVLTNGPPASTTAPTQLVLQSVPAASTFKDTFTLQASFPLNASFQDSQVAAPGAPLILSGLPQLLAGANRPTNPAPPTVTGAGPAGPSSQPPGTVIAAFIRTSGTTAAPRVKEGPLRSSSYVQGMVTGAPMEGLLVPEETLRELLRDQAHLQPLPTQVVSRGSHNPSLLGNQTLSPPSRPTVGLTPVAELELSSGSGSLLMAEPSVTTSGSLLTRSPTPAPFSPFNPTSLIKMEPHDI
Summary of the method: as §1

[6] = target: T3, ELK4 (Homo sapiens, UniProt P28324-2 1-405); conditions: protein: recombinant; tags: N-terminal GST; dsDNA, one strand shown
T3 sequence: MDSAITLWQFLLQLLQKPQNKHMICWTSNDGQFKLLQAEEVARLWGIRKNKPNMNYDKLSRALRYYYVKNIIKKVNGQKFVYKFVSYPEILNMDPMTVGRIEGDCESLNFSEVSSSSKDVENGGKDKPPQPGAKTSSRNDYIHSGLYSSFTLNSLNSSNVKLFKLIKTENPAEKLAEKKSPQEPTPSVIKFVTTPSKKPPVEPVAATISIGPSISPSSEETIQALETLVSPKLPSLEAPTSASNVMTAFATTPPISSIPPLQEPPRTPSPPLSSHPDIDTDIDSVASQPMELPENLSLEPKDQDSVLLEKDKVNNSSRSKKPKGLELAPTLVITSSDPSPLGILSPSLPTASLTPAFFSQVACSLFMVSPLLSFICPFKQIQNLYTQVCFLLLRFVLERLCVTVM
Summary of the method: as §1

[7] = target: T4, ETV2 (Homo sapiens, UniProt O00321 1-342); conditions: protein: recombinant; tags: N-terminal GST; dsDNA, one strand shown
T4 sequence: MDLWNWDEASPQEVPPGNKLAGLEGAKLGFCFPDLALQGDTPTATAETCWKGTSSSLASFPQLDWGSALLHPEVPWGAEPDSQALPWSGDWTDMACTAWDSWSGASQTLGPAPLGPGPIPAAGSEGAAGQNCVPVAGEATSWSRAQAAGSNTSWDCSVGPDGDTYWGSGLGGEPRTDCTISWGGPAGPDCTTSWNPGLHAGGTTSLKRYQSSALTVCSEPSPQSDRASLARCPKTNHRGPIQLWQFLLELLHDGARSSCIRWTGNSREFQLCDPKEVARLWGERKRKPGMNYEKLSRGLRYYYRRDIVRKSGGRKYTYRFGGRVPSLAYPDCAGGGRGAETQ
Summary of the method: as §1

[8] = target: T5, ELF3 (Homo sapiens, UniProt P78545 1-371); conditions: protein: recombinant; tags: N-terminal GST; dsDNA, one strand shown
T5 sequence: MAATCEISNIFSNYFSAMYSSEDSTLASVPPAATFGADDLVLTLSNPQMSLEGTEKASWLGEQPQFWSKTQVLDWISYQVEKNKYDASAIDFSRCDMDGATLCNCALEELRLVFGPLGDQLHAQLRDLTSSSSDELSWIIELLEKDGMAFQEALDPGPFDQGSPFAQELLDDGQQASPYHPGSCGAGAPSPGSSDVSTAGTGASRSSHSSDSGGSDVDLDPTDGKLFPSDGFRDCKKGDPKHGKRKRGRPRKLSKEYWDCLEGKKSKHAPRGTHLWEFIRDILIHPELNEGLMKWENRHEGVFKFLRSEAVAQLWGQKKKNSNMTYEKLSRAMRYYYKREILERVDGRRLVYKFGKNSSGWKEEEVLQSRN
Summary of the method: as §1

[9] = target: CRX (Homo sapiens, UniProt O43186 1-299); conditions: protein: recombinant; tags: N-terminal GST; dsDNA, one strand shown
Sequence of CRX (O43186 whole entry): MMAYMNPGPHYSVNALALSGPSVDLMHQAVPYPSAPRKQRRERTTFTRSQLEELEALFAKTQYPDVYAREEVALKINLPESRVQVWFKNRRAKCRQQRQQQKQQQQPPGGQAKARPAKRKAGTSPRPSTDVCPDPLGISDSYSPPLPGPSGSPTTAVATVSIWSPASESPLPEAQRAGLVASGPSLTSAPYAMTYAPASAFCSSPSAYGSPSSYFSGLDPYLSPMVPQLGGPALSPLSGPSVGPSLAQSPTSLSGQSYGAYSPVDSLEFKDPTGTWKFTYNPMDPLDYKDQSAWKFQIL
Summary of the method: as §1

[10] = target: ETV1 (Homo sapiens, UniProt P50549 1-477); conditions: protein: recombinant; tags: N-terminal GST; dsDNA, one strand shown
Sequence of ETV1 (P50549 whole entry): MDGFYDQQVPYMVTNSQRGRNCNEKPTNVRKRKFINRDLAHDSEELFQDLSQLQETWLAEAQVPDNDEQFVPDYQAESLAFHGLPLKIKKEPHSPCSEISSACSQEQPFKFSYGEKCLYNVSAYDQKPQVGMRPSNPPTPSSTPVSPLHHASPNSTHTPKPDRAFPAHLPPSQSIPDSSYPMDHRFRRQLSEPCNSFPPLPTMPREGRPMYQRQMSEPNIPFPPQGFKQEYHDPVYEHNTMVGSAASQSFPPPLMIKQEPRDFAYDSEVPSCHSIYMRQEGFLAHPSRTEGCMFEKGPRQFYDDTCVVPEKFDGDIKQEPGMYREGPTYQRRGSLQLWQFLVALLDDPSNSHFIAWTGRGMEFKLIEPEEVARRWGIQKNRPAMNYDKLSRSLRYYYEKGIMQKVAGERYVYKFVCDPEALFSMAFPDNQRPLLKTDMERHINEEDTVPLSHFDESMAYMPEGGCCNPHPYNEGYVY
Summary of the method: as §1

Sequence: ATGGAT
- binding signal [1]: 1.04 fold enrichment (6-mer frequency, TF over GST control)
- binding signal [2]: 1.07 fold enrichment (6-mer frequency, TF over GST control)
- binding signal [3]: 1.26 fold enrichment (6-mer frequency, TF over GST control)
- binding signal [4]: 1.21 fold enrichment (6-mer frequency, TF over GST control)
- binding signal [5]: 1.11 fold enrichment (6-mer frequency, TF over GST control)
- binding signal [6]: 1.14 fold enrichment (6-mer frequency, TF over GST control)
- binding signal [7]: 1.06 fold enrichment (6-mer frequency, TF over GST control)
- binding signal [8]: 1.09 fold enrichment (6-mer frequency, TF over GST control)
- binding signal [9]: 1.6 fold enrichment (6-mer frequency, TF over GST control)
- binding signal [10]: 1.06 fold enrichment (6-mer frequency, TF over GST control)
